A short description of assay [1]: qHTS to identify inhibitors of the type 1 interferon - major histocompatibility complex class I in skeletal muscle: primary screen against the NCATS Mechanism Interrogation Plate v5.0 (MIPE) Libary (AID 1347411).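 Note: plate controls were vehicle for no effect and reference inhibitor for full effect; nearly all actives have a fitted effect of over 65% in size.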 In short, it runs like this:
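IFN-beta-driven (4 ng/ml) HLA-B-HiBit expression in CRISPR-tagged C25cl48 myoblasts; compounds 11-pt, 1:3, max 46 uM, 24 hr exposure; lytic NanoLuc complementation luminescence.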
(In general: qHTS replaces the single test concentration by a dilution series.)

A short description of assay [2]: Primary qHTS for inhibitors of nuclear receptor binding SET domain protein 2 (NSD2) in an isogenic RCH-ACV NSD2 p.E1099K mutant (9B) (AID 1645876). Note: nearly all actives have a fitted effect of over 70% in size. Note: potency is the fitted concentration of half-maximal effect.
A short description of assay [3]: Primary qHTS for inhibitors of nuclear receptor binding SET domain protein 2 (NSD2) in an RCH-ACV wild type WT cells (2C) (AID 1645877). Note: nearly all actives have a fitted effect of over 70% in size. Note: potency is the fitted concentration of half-maximal effect.
The target of assay [4] is Phospholipid hydroperoxide glutathione peroxidase GPX4 (Homo sapiens) (UniProt P36969). The experiment in a line: Primary qHTS Assay for Inhibitors of Recombinant Selenoprotein Glutathione Peroxidase 4 (GPX4) (AID 1845192). Note: nearly all actives have a fitted effect of over 65% in size. Conditions: outcome: dose series up to 50 µM unless noted. An outline of the steps:
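qHTS, GR-coupled: GPX4 200 nM + cpd 30 min RT → GSH 1 mM, NADPH 0.5 mM, GR 100 nM → CHP 0.5 mM start; fluor 340/450 at t0 and t15 min; no-enzyme wells as control.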

A short description of assay [5]: qHTS drug screen for cell cycle checkpoint inhibitors in PARPi-resistant BRCA-mutant ovarian cancer cell lines. (AID 1963452; calls by dose curve). Conditions: PEO1/OlaR viability, CellTiter-Glo luminescence, 96 h, stronger effect = lower value. An outline of the steps:
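PEO1, PEO4 and PEO1/OlaR ovarian cancer cells, 600 per well, exposed 96 h at 37C to a dilution series. Viability read by CellTiter-Glo luminescence, normalized to DMSO and empty wells; activity summarized as Z-AUC.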

Assay [6] deals with Glutathione peroxidase 1 (Homo sapiens) (UniProt P07203). The assay is described as follows: Primary qHTS Assay for Inhibitors of Recombinant Selenoprotein Glutathione Peroxidase 1 (GPX1) (AID 1845191). Note: nearly all actives have a fitted effect of over 65% in size. An outline of the steps: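 GPX1 10 nM, GR 100 nM, GSH 1 mM, NADPH 0.5 mM, CHP 0.5 mM (final). 30-min cpd preincubation, RT. Ex340/Em450 read t=0, t=15 min.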
Where [7] appears, read: measured here: PEO1 parental Z-AUC.

SMILES strings stand for the structures. Records with an inconclusive call do not appear. Activity calls are given as the source filed them. Unless noted, calls come from the whole dose curve; as a rule, active = well fitted curve in the direction sought with a large enough effect; inconclusive = small, poorly fitted or top-dose-only effect, or another doubt; inactive = no such curve, though single readings can be large; an effect the other way counts as inactive or inconclusive.

Sequence of Phospholipid hydroperoxide glutathione peroxidase GPX4 (Homo sapiens) (P36969 whole entry, looked up): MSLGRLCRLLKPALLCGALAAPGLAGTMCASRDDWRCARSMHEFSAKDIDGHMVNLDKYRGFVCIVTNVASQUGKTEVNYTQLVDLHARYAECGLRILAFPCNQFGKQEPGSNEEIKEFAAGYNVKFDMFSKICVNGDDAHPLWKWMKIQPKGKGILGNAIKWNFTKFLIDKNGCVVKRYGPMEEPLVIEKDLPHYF
Sequence of Glutathione peroxidase 1 (Homo sapiens) (P07203 whole entry, looked up): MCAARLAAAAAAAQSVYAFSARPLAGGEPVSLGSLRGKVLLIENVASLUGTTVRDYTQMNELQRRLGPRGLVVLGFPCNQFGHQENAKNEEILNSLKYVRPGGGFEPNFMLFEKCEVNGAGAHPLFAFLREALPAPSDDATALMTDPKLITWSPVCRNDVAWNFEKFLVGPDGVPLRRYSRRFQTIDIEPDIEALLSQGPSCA

As for `CCC(=O)N1CCOc2c(cc(-c3cc(OC)cc(OC)c3)cc2C(=O)N[C@H]2CCCN(C)C2)C1`, the Potency entry in assay [1] and in assay [4] was “inactive” throughout. Also, the Potency in assay [2] and in assay [3] was 4.17 µM (active) each time. The Z-AUC in assay [5] was 1.12 (inactive); in assay [5] (setting [7]), 0.448; in assay [5] (measured here: PEO4 Z-AUC) it was 0.4.
As for `COc1ccc2c(c1)C(c1ccc(F)cc1)=C(CN1CCCC1)CO2`, the Potency entry in assay [1], in assay [2] and in assay [6] was “inactive” throughout.
With `CONC(=O)Nc1ccc(-c2sc3c(c2CN(C)C)c(=O)n(-c2ccc(OC)nn2)c(=O)n3Cc2c(F)cccc2F)cc1`, the Potency entry in assay [1], in assay [2], in assay [6] and in assay [4] was “inactive” throughout. Besides, the Z-AUC in assay [5] is 0.387 (inactive); in assay [5] (setting [7]) it was 0.895; in assay [5] (measured here: PEO4 Z-AUC), 0.818.
In the case of `COc1ccc(Cl)cc1-c1cc(=O)[nH]c(=S)n1CC(N)=O`, the Potency result in assay [1], in assay [2], in assay [3] and in assay [4] was “inactive” throughout. Also, the values for the Z-AUC in assay [5], in assay [5] (setting [7]) and in assay [5] (measured here: PEO4 Z-AUC) were 0.0644 (inactive), 0.00773 and 0.346, respectively.
